# Measured values published in PubChem BioAssay (NCI).
# The panel holds about 83,000 compounds, 20% with a hit somewhere; the sample as a whole holds those more often.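 The endpoint reported here, percent growth, reads 100 for growth as untreated, 0 for no net growth and -100 for all cells dead.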 A number with no mark means an inactive call. The source made the active and inactive calls. Rule for the calls: active = growth percent below 10; inactive = the rest.
# Test system: IGROV1 ovarian
# Test: NCI-60 one-dose screen, 48 h (100 = growth as untreated, 0 = no growth, -100 = all killed)
# Conditions: 10 µM unless noted
row,Compound,growth
1,Nc1nc(SCc2cccc([N+](=O)[O-])c2)c2[nH]cnc2n1,89.2%
2,O=C(NCc1ccccc1)C(Cl)Cl,101%
3,CC(C)OC(=O)Nc1cc(F)c(F)cc1F,95.5%
4,Nc1cc(C(=O)O)[nH]c(=S)n1,95.4%
5,O=C(O)c1cc([N+](=O)[O-])ccc1Br,103%
6,CCN=C1C=CC(=C(c2ccc(N(CC)CC)cc2)c2ccc(N(CC)CC)cc2)c2ccccc21,-56.7% (active)
7,c1ccc2c(c1)CN(CCCN1CCOCC1)C2,101%
8,CNc1cc(C(=O)O)nc(NC)n1,99.1%
9,CCCCCCCCCCCCNC(=S)N/N=C/c1ccccc1O,65.1%
10,COCc1nc2ccccc2[nH]1,101%
11,C=C1C(=O)O[C@H]2[C@H]1CC/C(COC(=O)NCc1ccc(Cn3c(=O)sn(-c4ccc(Cl)cc4)c3=O)cc1)=C\CC[C@@]1(C)O[C@@H]21,54.4%
12,COc1ccc(OC)c([N+](=O)[O-])c1C(=O)CNC(C)=O,106%

# Test system: OVCAR-3 ovarian
# Test: as above
# Conditions: 10 µM unless noted
row,Compound,growth
1,N/C(=N\c1nc2ccccc2[nH]1)NC(=O)Cc1cccc2ccccc12,120%
2,O=C1NC(=O)c2cc([N+](=O)[O-])cc3cccc1c23,112%
3,COc1ccc(C2CC(c3cc(OC)c(OC)c(OC)c3)=NN2C(C)=O)cc1OCC(=O)Nc1nc2ccc(C(F)(F)F)cc2s1 (stereo not given),67.1%
4,O=C(N/N=C/c1ccc([N+](=O)[O-])cc1)c1ccc(Br)o1,121%
5,COc1cc2c(c(OC)c1OC)-c1ccc(NNC(N)=S)c(=O)cc1[C@@H](NC(C)=O)CC2,-56.8% (active)
6,COc1ccc(OC)c(NC=O)c1,117%
7,ClC1=C(Cl)C(Cl)=C(Cl)C1=Cc1ccccc1,-96.5% (active)
8,COC(=O)c1cc2c(=O)[nH]cc3c2c(n1)CCC3,99.1%
9,O=c1[nH]c(CN2CCN(c3cccc(Cl)c3)CC2)nc2cc(Cl)ccc12,100%
10,Nc1cc(NN=C(c2ccc(O)cc2)c2ccc(O)cc2)c([N+](=O)[O-])cc1[N+](=O)[O-],82%
11,O=c1cc(-c2ccccc2)oc2c(O)c(O)ccc12,5.27% (active)
12,COc1c(C(C)=O)c(OCCCCOc2c(C(C)=O)c(OC)c3ccoc3c2OC)c(OC)c2occc12,61.4%
13,O=[N+]([O-])c1cc([N+](=O)[O-])c(NN=C(c2ccc(O)cc2)c2ccc(O)cc2)cc1Cl,-94.6% (active)
14,NC(=O)c1c(NC(=O)COC(=O)Cc2ccccc2F)sc2c1CCC2,112%
15,CCCCOC(=O)c1c(C)[nH]c(/C=C2\N=C(c3ccc[nH]3)C=C2OC)c1C,-37.6% (active)
16,CC(C)[N+](C)(C)CC(O)COc1cccc2ccccc12 (stereo not given),96.8%
17,CCCCCCCCCCCCCCNC(=O)Nc1ccc(Cl)c(Cl)c1,15.5%
18,CCN(CC)CCSC(=O)C(O)(c1ccccc1)C1CCCC1 (stereo not given),121%
19,CCOC(=O)c1c[nH]c2cc(OCC3CC3)c(OCC3CC3)cc2c1=O,109%
20,Cc1cc(NN=C(c2ccc(O)cc2)c2ccc(O)cc2)c([N+](=O)[O-])cc1[N+](=O)[O-],63.3%
21,Nc1nnc(CSc2nnc3n(Cc4ccccc4)c(=O)c4c5c(sc4n23)CCCC5)s1,92.3%
22,N#Cc1c(Cl)nc(SCC2CO2)nc1-c1ccccc1 (stereo not given),137%
23,O=C(C[n+]1ccn(CC(OCc2ccc(Cl)cc2Cl)c2ccc(Cl)cc2Cl)c1)c1ccc(F)cc1 (stereo not given),-93% (active)
24,O=C(O)CSCc1nnc2n(Cc3ccccc3)c(=O)c3c4c(sc3n12)CCCC4,107%
25,COc1ccc2c3ccnc(C(F)(F)F)c3n(CCCCN)c2c1,47.3%

# Test system: HS 578T breast
# Test: as above
# Conditions: 10 µM unless noted
row,Compound,growth
1,Nc1nc(SCc2cccc([N+](=O)[O-])c2)c2[nH]cnc2n1,99.9%
2,N/C(=N\c1nc2ccccc2[nH]1)NC(=O)Cc1cccc2ccccc12,84.1%
3,O=C1NC(=O)c2cc([N+](=O)[O-])cc3cccc1c23,106%
4,COc1ccc(C2CC(c3cc(OC)c(OC)c(OC)c3)=NN2C(C)=O)cc1OCC(=O)Nc1nc2ccc(C(F)(F)F)cc2s1 (stereo not given),26.4%
5,O=C(N/N=C/c1ccc([N+](=O)[O-])cc1)c1ccc(Br)o1,127%
6,O=C(NCc1ccccc1)C(Cl)Cl,105%
7,COc1cc2c(c(OC)c1OC)-c1ccc(NNC(N)=S)c(=O)cc1[C@@H](NC(C)=O)CC2,52.1%
8,CC(C)OC(=O)Nc1cc(F)c(F)cc1F,101%
9,Nc1cc(C(=O)O)[nH]c(=S)n1,98.1%
10,COc1ccc(OC)c(NC=O)c1,106%
11,ClC1=C(Cl)C(Cl)=C(Cl)C1=Cc1ccccc1,6.95% (active)
12,O=C(O)c1cc([N+](=O)[O-])ccc1Br,106%
13,COC(=O)c1cc2c(=O)[nH]cc3c2c(n1)CCC3,109%
14,CCN=C1C=CC(=C(c2ccc(N(CC)CC)cc2)c2ccc(N(CC)CC)cc2)c2ccccc21,-20.1% (active)
15,O=c1[nH]c(CN2CCN(c3cccc(Cl)c3)CC2)nc2cc(Cl)ccc12,99%
16,c1ccc2c(c1)CN(CCCN1CCOCC1)C2,109%
17,Nc1cc(NN=C(c2ccc(O)cc2)c2ccc(O)cc2)c([N+](=O)[O-])cc1[N+](=O)[O-],71.4%

row,Compound,growth
1,O=c1cc(-c2ccccc2)oc2c(O)c(O)ccc12,91.4%
2,COc1c(C(C)=O)c(OCCCCOc2c(C(C)=O)c(OC)c3ccoc3c2OC)c(OC)c2occc12,93.9%
3,CNc1cc(C(=O)O)nc(NC)n1,94.7%
4,O=[N+]([O-])c1cc([N+](=O)[O-])c(NN=C(c2ccc(O)cc2)c2ccc(O)cc2)cc1Cl,-55.6% (active)
5,NC(=O)c1c(NC(=O)COC(=O)Cc2ccccc2F)sc2c1CCC2,109%
6,CCCCOC(=O)c1c(C)[nH]c(/C=C2\N=C(c3ccc[nH]3)C=C2OC)c1C,-23.2% (active)
7,CC(C)[N+](C)(C)CC(O)COc1cccc2ccccc12 (stereo not given),128%
8,CCCCCCCCCCCCCCNC(=O)Nc1ccc(Cl)c(Cl)c1,84.2%
9,CCN(CC)CCSC(=O)C(O)(c1ccccc1)C1CCCC1 (stereo not given),110%
10,CCOC(=O)c1c[nH]c2cc(OCC3CC3)c(OCC3CC3)cc2c1=O,103%
11,Cc1cc(NN=C(c2ccc(O)cc2)c2ccc(O)cc2)c([N+](=O)[O-])cc1[N+](=O)[O-],71.3%
12,Nc1nnc(CSc2nnc3n(Cc4ccccc4)c(=O)c4c5c(sc4n23)CCCC5)s1,106%
13,N#Cc1c(Cl)nc(SCC2CO2)nc1-c1ccccc1 (stereo not given),121%
14,O=C(C[n+]1ccn(CC(OCc2ccc(Cl)cc2Cl)c2ccc(Cl)cc2Cl)c1)c1ccc(F)cc1 (stereo not given),-57.1% (active)
15,O=C(O)CSCc1nnc2n(Cc3ccccc3)c(=O)c3c4c(sc3n12)CCCC4,99.1%
16,COc1ccc2c3ccnc(C(F)(F)F)c3n(CCCCN)c2c1,44.9%
